Our source for the growth values is PubChem BioAssay (NCI).

The panel holds about 83,000 compounds, 20% with a hit somewhere; the sample as a whole holds those more often.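 Note: values are percent growth. 100 is the growth of untreated cells, values between 100 and 0 indicate rising inhibition; between -100 and 0 indicates cell death.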 A number with no mark means an inactive call. Active and inactive are the calls of the source. Rule for the calls: active = growth percent below 10; inactive = the rest.

Some test systems named below: DU-145 prostate; K-562 leukemia; MALME-3M melanoma; MDA-MB-231 breast; RXF 393 renal; SF-268 CNS; SF-295 CNS; SF-539 CNS; UACC-257 melanoma; M14 melanoma; HCT-15 colon; HT29 colon; SNB-75 CNS; SNB-19 CNS; U251 CNS; PC-3 prostate; SK-MEL-5 melanoma; UACC-62 melanoma; LOX IMVI melanoma; SK-MEL-28 melanoma.
Test in all cases: NCI-60 one-dose screen, 48 h (100 = growth as untreated, 0 = no growth, -100 = all killed)
Holding throughout (conditions): 10 µM unless noted

On to `CCC1=Cc2c(OC)cccc2OC12C=Cc1c(OC)cccc1O2` (stereo not given), for which the growth was 27.1% in the assay on DU-145 prostate; 7.63% (active) in the assay with K-562 leukemia; 50.9% in the assay on MALME-3M melanoma; 11% in the assay on MDA-MB-231 breast; 1.82% (active) in the assay with RXF 393 renal; 58.6% in the assay with SF-268 CNS. For the same compound, the growth in the assay with SF-295 CNS was 4.11% (active); in the assay with SF-539 CNS, -5.65% (active); in the assay with UACC-257 melanoma it was 75.7%; in the assay with M14 melanoma, 6.53% (active); in the assay with HCT-15 colon it was 13.4%; with HT29 colon, 4.59% (active). Moreover, the growth was 18.6% in the assay on SNB-75 CNS; 24.8% in the assay with SNB-19 CNS; 24.7% with U251 CNS; 36.1% in the assay on PC-3 prostate; 25.7% in the assay on SK-MEL-5 melanoma; 26.2% with UACC-62 melanoma. The growth in the assay with LOX IMVI melanoma was 28.4%; with SK-MEL-28 melanoma, 52%.
As to `Cc1ncn(-c2ccc(/C=N/Nc3ccnc4cc(Cl)ccc34)cc2)c1C`, the growth with DU-145 prostate is 8.97% (active); in the assay with K-562 leukemia, 0.733% (active); in the assay on MALME-3M melanoma it was -88.7% (active); with MDA-MB-231 breast, -16.8% (active); in the assay on RXF 393 renal, -43.7% (active); in the assay with SF-268 CNS, 21.5%. Besides, the growth was -72.5% (active) in the assay with SF-295 CNS; -60.7% (active) in the assay on SF-539 CNS; -67.2% (active) with UACC-257 melanoma; -88.5% (active) with M14 melanoma; -59.4% (active) with HCT-15 colon; -77.5% (active) in the assay with HT29 colon. The growth with SNB-75 CNS is -24.2% (active); with SNB-19 CNS it was 42.3%; with U251 CNS, -81.7% (active); in the assay with PC-3 prostate, -21.3% (active); with SK-MEL-5 melanoma it was -19.7% (active); in the assay on UACC-62 melanoma it was -74.4% (active). For the same compound, the growth is -88.9% (active) in the assay on LOX IMVI melanoma and -79.3% (active) with SK-MEL-28 melanoma.
Consider `Fc1ccc2nc(-c3cnn4cccnc34)sc2c1`, for which the growth in the assay on DU-145 prostate is 103%; in the assay on K-562 leukemia, 86.2%; with MALME-3M melanoma, 108%; in the assay with MDA-MB-231 breast, 84.3%; in the assay with RXF 393 renal, 92.9%; in the assay on SF-268 CNS, 82.5%. The growth with SF-295 CNS is 100%; in the assay with SF-539 CNS, 86.7%; with UACC-257 melanoma, 100%; in the assay on M14 melanoma, 101%; in the assay on HCT-15 colon, 76.9%; with HT29 colon it was 97.9%. The growth with SNB-75 CNS is 68.5%; in the assay on SNB-19 CNS it was 82.1%; with U251 CNS it was 75.8%; with PC-3 prostate it was 84.3%; in the assay with SK-MEL-5 melanoma it was 90%; in the assay on UACC-62 melanoma, 75.4%. The growth was 92.9% with LOX IMVI melanoma and 117% in the assay on SK-MEL-28 melanoma.
For the compound `O=C1Nc2ccccc2/C1=C/c1ccc(OCC(=O)c2ccccc2)cc1`, the growth is 99.5% with DU-145 prostate; 88.9% in the assay on K-562 leukemia; 98.4% in the assay with MALME-3M melanoma; 96.2% with MDA-MB-231 breast; 101% in the assay on RXF 393 renal; 96.4% with SF-268 CNS. The growth in the assay with SF-295 CNS is 107%; in the assay on SF-539 CNS, 90.6%; in the assay with UACC-257 melanoma, 105%; in the assay with M14 melanoma it was 95.7%; with HCT-15 colon, 96.8%; in the assay on HT29 colon it was 117%. Moreover, the growth with SNB-75 CNS was 73.8%; in the assay with SNB-19 CNS it was 94.6%; in the assay on U251 CNS, 100%; in the assay on PC-3 prostate, 82.9%; with SK-MEL-5 melanoma, 97.7%; in the assay on UACC-62 melanoma it was 87.1%. Also, the growth is 94.5% with LOX IMVI melanoma and 100% in the assay with SK-MEL-28 melanoma.
On to `CC1(C)CC[C@]2(C(=O)NCCCCCCN(CCCN)CCCN)CC[C@]3(C)C(=CC[C@@H]4[C@@]5(C)CC[C@H](O)C(C)(C)[C@@H]5CC[C@]43C)[C@@H]2C1`, for which the growth with DU-145 prostate was 107%; in the assay on K-562 leukemia, 109%; with MALME-3M melanoma it was 103%; in the assay with MDA-MB-231 breast, 93.7%; in the assay with RXF 393 renal, 113%; with SF-268 CNS, 97.2%. For the same compound, the growth is 105% with SF-295 CNS; 102% in the assay with SF-539 CNS; 97.6% in the assay with UACC-257 melanoma; 105% in the assay on M14 melanoma; 105% in the assay on HCT-15 colon; 110% with HT29 colon. The growth in the assay on SNB-75 CNS was 95.5%; with SNB-19 CNS, 96.5%; with U251 CNS, 94%; with PC-3 prostate it was 103%; in the assay with SK-MEL-5 melanoma, 101%; in the assay on UACC-62 melanoma, 88.1%. Also, the figures for the growth in the assay with LOX IMVI melanoma and in the assay on SK-MEL-28 melanoma were 98.1% and 107%, respectively.
For `Cc1[nH]c(C(=O)Nc2ccc(C(=O)NCC3CCNCC3)cc2OC(C)C)c(Cl)c1Cl`, the growth with DU-145 prostate is 80.2%; with K-562 leukemia, 10.6%; in the assay on MALME-3M melanoma it was 80.1%; in the assay with MDA-MB-231 breast it was 72.3%; with RXF 393 renal, 71.3%; with SF-268 CNS, 76.6%. Besides, the growth with SF-295 CNS is 73.5%; with SF-539 CNS it was 83.8%; with UACC-257 melanoma, 101%; with M14 melanoma, 62.4%; with HCT-15 colon, 93.7%; in the assay with HT29 colon it was 40.6%. The growth in the assay with SNB-75 CNS was 44.8%; with SNB-19 CNS it was 64.2%; with U251 CNS it was 8.95% (active); in the assay on PC-3 prostate it was 61.6%; with SK-MEL-5 melanoma, 95.9%; with UACC-62 melanoma, 98.8%. Also, the growth is 9.32% (active) with LOX IMVI melanoma and 83.9% in the assay on SK-MEL-28 melanoma.
As to `Brc1cc(-c2cc(-c3ccc4c(c3)OC=CO4)[nH]n2)cs1`, the growth is 95.9% in the assay with DU-145 prostate; 41.3% in the assay with K-562 leukemia; 64% in the assay on MALME-3M melanoma; 81.2% with MDA-MB-231 breast; 93.7% in the assay with RXF 393 renal; 90.1% in the assay on SF-268 CNS. Further, the growth in the assay on SF-295 CNS was 79.1%; in the assay with SF-539 CNS, 85.2%; with UACC-257 melanoma, 101%; in the assay on M14 melanoma it was 83.3%; with HCT-15 colon, 51%; in the assay on HT29 colon it was 90%. Also, the growth in the assay with SNB-75 CNS was 83.5%; in the assay with SNB-19 CNS, 84.1%; in the assay on U251 CNS, 81.3%; with PC-3 prostate, 97.3%; in the assay on SK-MEL-5 melanoma, 87.5%; in the assay with UACC-62 melanoma, 76.9%. For the same compound, the values for the growth in the assay on LOX IMVI melanoma and with SK-MEL-28 melanoma were 80% and 94.2%, respectively.
